Assay [1] in a line: viability loss in pontine glioma line – cell-based, SU-DIPG-XIII, MIPE4.0, CellTiter-Glo, qHTS, dose response (AID 1347061; cut-off not given, nearly all actives have AC50 up to about 37 µM;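 further: cells exposed to compound for 48 hours before readout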). The conditions noted are these: CellTiter-Glo ATP luminescence. A general note: ATP-based viability assays read luminescence as a measure of living cells.
A short description of assay [2]: growth inhibition of DIPG cells – cell-based, MIPE4.0 library, CellTiter-Glo luminescence, qHTS (AID 1347066).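 Further: cells exposed to compound for 48 hours before readout.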 The settings on record: SU-DIPG-VI viability, CellTiter-Glo ATP luminescence.
Assay [3] is described as follows: viability loss in pontine glioma line – cell-based, JHH-DIPG-1, MIPE4.0, CellTiter-Glo, qHTS, dose response (AID 1347062; cut-off not given, nearly all actives have AC50 up to about 27 µM;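 on AC50: cells exposed to compound for two days before readout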). The settings on record: JHH-DIPG-1 viability, CellTiter-Glo ATP luminescence.
Assay [4] is described as follows: viability loss in pontine glioma line – cell-based, SU-DIPG-IV, MIPE4.0, CellTiter-Glo, qHTS, dose response (AID 1347063).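 Further: compound exposure lasted 48 hours before the viability readout.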 The settings on record: CellTiter-Glo ATP luminescence.
Assay [5] can be described thus: viability loss in pontine glioma line – cell-based, SU-DIPG-XIII, MIPE5.0, CellTiter-Glo, qHTS, dose response (AID 1347064; cut-off not given, nearly all actives have AC50 up to about 23 µM;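 on AC50: cells exposed to compound for 48 hours before the viability read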). The conditions noted are these: CellTiter-Glo ATP luminescence.
The nature of assay [6]: viability loss in pontine glioma line – cell-based, SU-DIPG-XXV, MIPE5.0, CellTiter-Glo, qHTS, dose response (AID 1347065; cut-off not given, nearly all actives have AC50 up to about 26 µM;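 further: cells exposed to compound for 48 hours before ATP readout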). The settings on record: CellTiter-Glo ATP luminescence.
Assay [7] in a line: JHH-DIPG-1 glioma cell viability, MIPE5.0 library, CellTiter-Glo luminescence, qHTS (AID 1347067; cut-off not given, nearly all actives have AC50 up to about 26 µM;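 further: cells exposed to compound for 48 hours before readout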). The conditions noted are these: JHH-DIPG-1 glioma viability, CellTiter-Glo ATP luminescence.
The nature of assay [8]: growth inhibition of DIPG cells – cell-based, MIPE5.0 library, qHTS (AID 1347068; cut-off not given, nearly all actives have IC50 up to about 30 µM). The settings on record: SU-DIPG-XXV viability.
Assay [9] is described as follows: viability loss with induced miR-34 in A549 – imaging, A549 dox-inducible miR-34, nuclei and caspase counts, primary screen (AID 1347080;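 active means compounds whose cell count with miR-34 switched on is under 0.7 times the count with it off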). The settings on record: A549 miR-34 inducible, Hoechst nuclei count, 48 h.
Assay [10] in a line: MELAS cybrid and Rieske KO viability enhancers – cell-based, MELAS cybrids, Rieske KO mouse fibroblasts, CellTiter-Glo, primary screen (AID 1508586;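 active means mean z-score across replicates of 1.96 or higher in either the MELAS or the Rieske mutant cell line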;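 further: z relative to plate mean and SD of compound and empty wells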). The conditions noted are these: low glucose.
Assay [11] in a line: growth inhibition, single agent or in combination, cell-based, chromothripsis tumors, cisplatin or BGB combos (AID 1671449; in the data active means inhibition above about 80%;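 further: cells exposed for 96 hours; 0% = vehicle DMSO and 100% = killing by high DMSO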). The settings on record: LFS_MB_P medulloblastoma cells.
Assay [12] can be described thus: growth inhibition, single agent and combos, cell-based, chromothripsis tumors, cisplatin or BGB combos (AID 1671450; in the data active means inhibition above about 80%;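 further: cells exposed to compound for four days; 0% = vehicle DMSO and 100% = cell killing by high DMSO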). The settings on record: HDN33 neuroblastoma cells, stronger effect = higher value.
Assay [13] is described as follows: growth inhibition, single agents and combos, ICB984, cell-based, cisplatin or BGB combos, synergistic combos for chromothripsis tumors (AID 1671451; call rule not given here;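 further: cells exposed for 96 hours before readout; 0% = vehicle DMSO and 100% = killing by high DMSO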). The settings on record: ICB984 medulloblastoma cells, drug combinations, stronger effect = higher value.
Assay [14] is described as follows: growth inhibition, single agents and combos, HTB85, cell-based, BGB or cisplatin IC20 combos, synergistic combos for chromothripsis tumors (AID 1671453; in the data active means inhibition above about 80%;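 further: cells exposed for 96 hours before readout; 0% = vehicle DMSO and 100% = high DMSO killing control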). The settings on record: HTB85 osteosarcoma cells, drug combinations, stronger effect = higher value.
Assay [15] can be described thus: growth inhibition, MDA-MB-436, cell-based, BGB or cisplatin combos, synergistic combos for chromothripsis tumors (AID 1671458; call rule not given here;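 further: cells exposed for 96 hours; 0% = vehicle DMSO and 100% = killing by high DMSO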). The conditions noted are these: MDA-MB-436 breast carcinoma growth inhibition, drug combinations, stronger effect = higher value.
The nature of assay [16]: BT084 cell growth, single and combined drugs, ICGC_MB145, cisplatin and BGB IC40 combos (AID 1671461; in the data active means inhibition above about 80%;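 further: cells exposed to drugs for 96 hours; 0% = vehicle DMSO and 100% = high DMSO full killing control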). The conditions noted are these: BT084 medulloblastoma cells, drug combinations, stronger effect = higher value.
The nature of assay [17]: RCMB18 cell growth, single agent and combined, cisplatin and BGB IC40 combos (AID 1671462; in the data active means inhibition above about 80%;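 further: cells exposed to compound for four days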). The settings on record: RCMB18 medulloblastoma cells, stronger effect = higher value.
Assay [18] is described as follows: CRL1545 cell growth, single agent and combined, cisplatin and BGB IC20 combos (AID 1671464; in the data active means inhibition above about 80%;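 further: cells exposed to compound for 96 hours before readout; 0% = vehicle DMSO and 100% = high DMSO killing control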). The conditions noted are these: CRL1545 osteosarcoma cells, stronger effect = higher value.
Where [19] appears, read: stronger effect = lower value, cell number ratio, induced over uninduced.
The mark [20] stands for this setting: measured here: relative caspase fold change +Dox/-Dox.
Setting [21] is: measured here: total cells with miR-34 induction, stronger effect = lower value.
The mark [22] stands for this setting: measured here: total cells without miR-34 induction.
[23] abbreviates: MELAS cybrid survival, CellTiter-Glo 48 h, stronger effect = higher value.
Where [24] appears, read: Rieske KO mouse fibroblast survival, CellTiter-Glo 72 h.
Setting [25] is: measured here: with BGB IC20 combination, at 0.5 µM.
The mark [26] stands for this setting: measured here: with cisplatin IC20 combination, at 0.5 µM.

Records with an inconclusive call do not appear. Active and inactive are the calls of the source. Unless noted, cut-off not given; nearly all actives show AC50 up to about 30 µM.

As to `CC[C@@H]1/C=C(\C)C[C@H](C)C[C@H](OC)[C@H]2O[C@@](O)(C(=O)C(=O)N3CCCC[C@H]3C(=O)O[C@H](/C(C)=C/[C@@H]3CC[C@H](Cl)[C@H](OC)C3)[C@H](C)[C@@H](O)CC1=O)[C@H](C)C[C@@H]2OC`, the compound was classed as inactive in [1] and in assay [2].

Regarding `NC(CO)(CO)CCc1ccc(Sc2cccc(OCc3ccccc3)c2)cc1Cl`, the AC50 (as a rule, the midpoint of the concentration-response curve, whichever way the signal moves) in assay [3] is 11.8 µM (active); in assay [4], 11.8 µM (active); in assay [5], 8.33 µM (active); in [6], 9.34 µM (active); in assay [2], 18.7 µM (active); in assay [7], 9.34 µM (active).

Consider `COc1ccc(-c2c(-c3ccc(O)cc3O)n[nH]c2C)cc1`, for which the result in assay [3], in assay [5], in assay [6], in assay [2] and in assay [8] was inactive. Besides, the results for the fold change in assay [9] (setting [19]) and in assay [9] (setting [20]) were 0.931 (inactive) and 0.724, respectively. For the same compound, the cell count in [9] (setting [21]) turned out to be 7090; in [9] (setting [22]), 7620. Further, the results for the z-score in assay [10] (setting [23]) and in assay [10] (setting [24]) were 0.614 (inactive) and -0.216, respectively.

Consider `CCc1nc(-c2cccc(C)c2)c(-c2ccnc(NC(=O)c3ccccc3)c2)s1`, for which the outcome in assay [3] and in assay [4] was inactive. For the same compound, the fold change in [9] (setting [19]) is 0.974 (inactive); in assay [9] (setting [20]), 0.928. Also, the cell count in [9] (setting [21]) worked out at 5690; in assay [9] (setting [22]), 5840. The z-score was 0.655 (inactive) in [10] (setting [23]) and 0.137 in [10] (setting [24]).

Turning to `Cc1cn([C@@H]2O[C@H](CO)[C@@H](O)[C@@H]2F)c(=O)[nH]c1=O`, the outcome in assay [3], in assay [4] and in assay [2] was inactive. Also, the inhibition (as a rule, the change of the read-out against control, counted positive when it falls) in assay [11] (at 0.5 µM, stronger effect = higher value) is -22.2% (inactive); in assay [11] (measured here: combination with BGB IC20, at 0.005 µM), -21.4%; in [11] (measured here: combination with BGB IC40, at 0.005 µM), 24.6%; in assay [11] (measured here: combination with BGB IC40, at 0.05 µM), -36.4%; in assay [11] (measured here: combination with cisplatin, at 0.5 µM, stronger effect = higher value) it was -29.1%; in assay [11] (measured here: combination with cisplatin, at 5 µM, stronger effect = higher value) it was -25.8%. For the same compound, the inhibition in assay [12] (BGB combo, at 5 µM) is -42.9%; in assay [12] (at 0.5 µM), 15.9% (inactive); in [12] (cisplatin combo, at 5 µM) it was -14%; in assay [12] (setting [25]), 25%; in assay [12] (setting [26]), 22.2%; in assay [12] (single agent, at 5 µM), -22.6%. The inhibition was -11.3% in assay [13] (BGB IC20 combo, at 0.005 µM); -20.8% in assay [13] (BGB IC40 combo, at 0.005 µM); -28.4% in [13] (BGB IC40 combo, at 0.05 µM); -27.1% (inactive) in assay [13] (at 0.5 µM); -35% in [13] (cisplatin combo, at 0.05 µM); -33.8% in assay [13] (cisplatin combo, at 0.5 µM). Further, the inhibition in assay [13] (cisplatin combo, at 5 µM) was -27.5%; in assay [13] (measured here: 5 uM single agent, at 5 µM), -20.1%; in [14] (at 0.5 µM), 7.88% (inactive); in assay [14] (measured here: with BGB IC20, at 0.5 µM), 40.2%; in [14] (measured here: with BGB IC20, at 5 µM), -1.08%; in assay [14] (measured here: with cisplatin IC20, at 0.5 µM), -7.9%. Moreover, the inhibition is -2.9% in assay [14] (measured here: with cisplatin IC20, at 5 µM); 6.67% in assay [14] (single agent, at 5 µM); -24.5% (inactive) in assay [15] (at 0.5 µM); -21.7% in [15] (measured here: BGB combination, at 0.5 µM); -19.5% in [15] (measured here: BGB combination, at 5 µM); -37.4% in assay [15] (measured here: cisplatin combination, at 0.5 µM). In addition, the inhibition was -37% in assay [15] (measured here: cisplatin combination, at 5 µM); -12.8% (inactive) in [16] (at 0.5 µM); 3.7% in assay [16] (cisplatin combination, at 0.5 µM); -127% in assay [16] (cisplatin combination, at 5 µM); -18.9% in [16] (measured here: BGB IC40 combination 0.05 uM, at 0.05 µM); -21.7% in assay [16] (single agent, at 5 µM). Moreover, the inhibition in assay [17] (at 0.5 µM) is -23.1% (inactive); in assay [17] (cisplatin combo, at 5 µM), -15.5%; in assay [17] (measured here: BGB IC40 combination, at 0.05 µM), -13.9%; in assay [17] (measured here: combination with cisplatin, at 0.5 µM), -19%; in assay [17] (single agent, at 5 µM) it was -12.7%; in [18] (at 0.5 µM), 12.7% (inactive). For the same compound, the inhibition is 6.33% in [18] (setting [25]); 14.6% in assay [18] (setting [26]); -20.4% in assay [18] (single agent, at 0.05 µM); 5.83% in assay [18] (single agent, at 5 µM).
